MEKK2 WT-MEK5: modulators of MEK5 binding to wildtype MEKK2, primary screen, biochemical, multiplex bead flow cytometry, Alexa488-MEK5 | Mitogen-activated protein kinase kinase kinase 2 (Homo sapiens), Q9Y2U5 | Alexa488-MEK5 binding to MEKK2 WT; actives lie on both sides | binding response (% of control), % at 10 µM | 290,000 compounds, 1.1% hits | AID 1531, 2009; in the data active = binding response below about 67% or above about 130%; inconclusive = no clear call, values can overlap the other calls; inactive = in between
GRK2 inh: compounds blocking aptamer binding on GRK2 – biochemical, human GRK2, bead flow cytometry, HTS, primary screen; inhibition of aptamer binding, % at 10 µM; Beta-adrenergic receptor kinase 1 (Homo sapiens), P25098; 330,000 compounds, 0.59% hits; FAM-aptamer displacement from GRK2;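 active = inhibition of aptamer binding above 40%, roughly 3 SD of noise, on plates passing a quality check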;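 also: median bead fluorescence of bound FAM aptamer so fluorescent compounds give negative values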
Target sequence (P25098 whole entry, looked up): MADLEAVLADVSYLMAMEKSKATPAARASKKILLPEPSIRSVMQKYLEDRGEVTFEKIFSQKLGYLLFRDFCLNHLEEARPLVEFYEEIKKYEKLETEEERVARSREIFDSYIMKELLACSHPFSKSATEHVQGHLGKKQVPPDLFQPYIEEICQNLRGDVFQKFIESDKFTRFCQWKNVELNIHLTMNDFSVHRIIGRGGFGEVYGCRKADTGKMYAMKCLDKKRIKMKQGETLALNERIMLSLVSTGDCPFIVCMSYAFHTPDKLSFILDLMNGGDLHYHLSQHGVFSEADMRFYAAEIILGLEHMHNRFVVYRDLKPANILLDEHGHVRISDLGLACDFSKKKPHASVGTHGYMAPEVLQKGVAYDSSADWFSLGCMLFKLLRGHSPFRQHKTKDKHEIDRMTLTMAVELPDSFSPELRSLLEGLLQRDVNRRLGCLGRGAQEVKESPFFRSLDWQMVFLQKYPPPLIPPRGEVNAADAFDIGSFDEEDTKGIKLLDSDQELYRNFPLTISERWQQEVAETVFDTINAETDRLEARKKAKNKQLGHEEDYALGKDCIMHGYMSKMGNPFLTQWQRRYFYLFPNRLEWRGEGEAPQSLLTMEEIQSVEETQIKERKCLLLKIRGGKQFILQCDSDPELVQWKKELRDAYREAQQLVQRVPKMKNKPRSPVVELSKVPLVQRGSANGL
B2AR ag: beta2AR agonists driving receptor internalization, primary screen, cell-based, FAP fluorogen, flow cytometry. Am2.2-beta2AR cells. 340,000 compounds, 0.43% hits. response, % (concentration not given with the values). AID 504454, 2011;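 active = response above a set limit, near 3 SD of response in nonfluorescent compounds, cut at about 42% in these data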
MEKK2 mut-MEK5: MEK5 binding signal on mutant MEKK2 PB1, primary screen, biochemical, multiplex bead flow cytometry, Alexa488-MEK5. Alexa488-MEK5 binding to MEKK2 mutant. percent response, % at 10 µM. 290,000 compounds, 0.35% hits. AID 1530, 2009; in the data active = percent response above about 24%, passing the limit was not always enough
MEKK3 PB1 HTS: modulators of MEKK3-MEK5 PB1 binding, primary screen, biochemical, wildtype MEKK3, multiplex bead flow cytometry, Alexa488-MEK5 | 290,000 compounds, 1.4% hits | binding response (% of control), % at 10 µM | AID 1529, 2009 | Mitogen-activated protein kinase kinase kinase 3 (Homo sapiens), Q99759 | bead-based flow cytometry, Alexa488-MEK5 binding to MEKK3; actives lie on both sides; 0 = blocked by unlabeled MEK5, 100 = vehicle;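 active = binding response more than 3 SD above or below the average of its plate-row segment, actives on both sides; inconclusive = wells at one plate position flagged as instrument error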;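 also: Alexa488 bead fluorescence after subtracting the streptavidin-only scavenger bead signal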
GRK2 inh confirm: GRK2 aptamer-displacing inhibitors, retest, confirmation, biochemical, cherry pick 1, bead flow cytometry. shares compounds with GRK2 inh. bead-bound GRK2, FAM-aptamer displacement. 2,000 compounds, 4% hits. aptamer displacement, % at 10 µM;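 active = aptamer displacement above 40%, near three times the noise of non-fluorescent compounds, on plates passing quality checks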;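 also: negative values mostly reflect intrinsic compound fluorescence rather than true enhancement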
FAM quench CP1: quenches fluorescent RNA aptamer, GRK2 hit artifact; shares compounds with GRK2 inh; Carboxyfluorescein RNA aptamer on beads, flow cytometry quenching; active compounds read low; fluorescence response (% of DMSO), % at 10 µM; 2,000 tested, under 10 active;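 active = compounds that quench the bead-bound fluorescent RNA probe, cutting fluorescence to under half of the solvent control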;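 also: counterscreen run without GRK2 so only probe quenching by compound is measured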
GRK2 CP2: GRK2 aptamer-displacing inhibitors, hit retest, confirmation, biochemical, cherry pick 2, bead flow cytometry; shares compounds with GRK2 inh; bead-bound GRK2, FAM-aptamer displacement; inhibition of aptamer binding, % at 10 µM; 360 tested, under 10 active; AID 504782, 2011;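 active = inhibition of aptamer binding above 40%, about triple the noise seen with nonglowing compounds, on plates passing quality control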;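 also: negative values mostly come from compounds that fluoresce themselves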
FAM quench CP2: quenches fluorescent RNA aptamer, GRK2 hit artifact | shares compounds with GRK2 inh | carboxyfluorescein RNA aptamer beads, flow cytometry quenching; active compounds read low | fluorescence response vs DMSO, % at 10 µM | 360 tested, under 10 active;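 active = response vs DMSO under 50%, meaning signal dropped by over half, treated as fluorescence quencher; inconclusive = no clear call, values can overlap the other calls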;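 also: labelled aptamer on streptavidin beads without GRK2 as a quench counter-screen; 100% = bead fluorescence of DMSO wells and lower means quenching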
An asterisk follows results filed as active; ? = inconclusive; · = no result shown. Compounds with a hit are over-represented: about 2.9% of the library has one in this group of screens.

SMILES	MEKK2 WT-MEK5	GRK2 inh	B2AR ag	MEKK2 mut-MEK5	MEKK3 PB1 HTS	GRK2 inh confirm	FAM quench CP1	others
O=C1CCC(=O)N1CCC(c1ccc(F)cc1)c1ccco1 (configuration not stated)	100	1	11	5	104	·	·
Nc1nn(-c2ccccc2)c2ccc([N+](=O)[O-])cc12	104	75*	-4	2	101	2	85
COCCN1C(=O)N[C@@H](c2cccc(F)c2)C(C(=O)OC)=C1C	94	91*	-1	-7	90	0	105
COc1ccc(C2=NO[C@@H]3C(=O)N(c4cccc(C)c4C)C(=O)[C@H]23)cc1OC	107	0	1	5	108	·	·	GRK2 CP2=10;FAM quench CP2=100
CC(N)C(=O)NC(C(=O)N1CCCC1C(=O)NC(c1ccccc1)c1ccccc1)C(C)C (configuration not stated)	·	0	2	·	·	·	·
O=C(CCC(=O)N1CCOc2ccc(Cl)cc21)NCCCN1CCN(c2ccccc2F)CC1	114	0	7	4	103	·	·
O=C(Cn1c(COc2ccccc2)nc2ccccc21)Nc1cccc(Cl)c1	122	100*	0	19	101	·	·	GRK2 CP2=15;FAM quench CP2=99
CC(=O)c1cccc(NC(=O)c2cnn(-c3ccccc3)c2C)c1	106	0	2	4	108	6	97
COC(=O)c1ccc(CSc2nnc(C)n2N)o1	104	100*	-6	0	102	·	·	GRK2 CP2=-1;FAM quench CP2=111
Cc1ccc(NC(=O)CS(=O)CC(=O)NC23CC4CC(CC(C4)C2)C3)cc1 (configuration not stated)	113	1	-1	7	107	·	·
COc1ccc(C(=O)Nc2ccccc2N2CCCC2)cc1S(=O)(=O)N1CCOCC1	·	1	6	·	·	·	·
COc1cc(S(=O)(=O)N2CCn3cccc3C2C)ccc1NC(C)=O (configuration not stated)	·	0	-8	·	·	·	·
COc1ccc(CCNC(=O)CN(C)S(=O)(=O)c2ccc(OC)cc2)cc1	97	60*	-4	0	98	8	99
O=C(NCc1ccco1)c1nc2nc(-c3cccs3)cc(C(F)(F)F)n2n1	113	42*	1	4	110	2	99
CC(=O)n1cc([C@@H]2C=C(C(=O)Nc3ccccc3)O[C@H](OCc3ccc(CO)cc3)C2)c2ccccc21	104	64*	5	-2	95	-1	100
Cc1cc(C)n(-c2nc3c(c(=O)[nH]c(=O)n3C)n2CC(O)COc2ccc(Cl)cc2Cl)n1 (configuration not stated)	100	72*	7	2	85	3	96
COc1ccccc1OCCC(=O)Nc1cccc(S(=O)(=O)N2CCOCC2)c1	·	97*	-3	·	·	0	101
O=S(=O)(c1ccc(Br)cc1Cl)N1CCN(CCO)CC1	102	1	-7	0	106	·	·
OC1COC(c2ccccc2)OC1C(O)C1OC(c2ccccc2)OCC1O (configuration not stated)	·	·	1	·	·	·	·
Cc1cc2ccccc2n1CCNC(=O)C1CCCC1	·	99*	10	·	·	-1	100	GRK2 CP2=-1;FAM quench CP2=99
CNc1cc(N2CCN(S(=O)(=O)N(C)C)CC2)ccc1[N+](=O)[O-]	102	73*	-3	2	105	4	94
CC(OC(=O)Cc1coc2ccc3ccccc3c12)C(=O)NC(N)=O (configuration not stated)	95	0	0	-9	92	·	·
CCN(CC)CCCNC(=S)N(Cc1cccnc1)Cc1cc2cc(C)cc(C)c2[nH]c1=O	87	24	11	-1	84	-6	97
Cc1occc1C(=O)Nc1cccc(C(=O)NCc2ccccc2)c1	100	0	-4	-3	100	-2	100
Cc1ccc(C(=O)O)cc1S(=O)(=O)Nc1ccccc1C(=O)NC1CC1	·	·	6	·	·	·	·
SMILES	MEKK2 WT-MEK5	GRK2 inh	B2AR ag	MEKK2 mut-MEK5	MEKK3 PB1 HTS	GRK2 inh confirm	FAM quench CP1	others
CCOc1ccc(NC(=O)c2cc3ccccc3cc2O)cc1	105	28	-8	7	111	10	100
COc1cccc(N2CCN(c3ncnc4c3[nH]c3ccccc34)CC2C)c1 (configuration not stated)	117	3	·	5	101	·	·
COc1ccc(CC(=O)N2N=C(C)CC2(O)c2cccnc2)cc1 (configuration not stated)	95	4	0	-1	99	·	·
COc1ccccc1N(CC(=O)N1CCCC1)S(=O)(=O)c1ccc(C)cc1	97	4	1	1	96	·	·
O=C(Nc1ccc2c(c1)OCO2)c1cc(-c2ccc(O)cc2)on1	82	0	10	-7	91	·	·
CC(OC(=O)c1ccc(F)c(S(=O)(=O)N2CCOCC2)c1)C(=O)NC1CCCC1 (configuration not stated)	·	·	1	·	·	·	·
COc1ccc(N(CC(=O)NCc2ccccc2Cl)S(=O)(=O)c2c(C)noc2C)cc1	102	0	0	-1	100	·	·
O=C(c1nc2ccccn2c1CNCC1OCCc2ccccc21)N1CCOCC1 (configuration not stated)	105	3	-10	10	108	·	·
COc1cccc2sc3ccc(NCCC4CCCN4C)cc3c(=O)c12 (configuration not stated)	116	0	-85	6	100	·	·
O=C(NCc1ccco1)C1CCCN1C(=O)NCc1ccccc1 (configuration not stated)	81	0	1	-12	77	1	97
Cc1ccc(NC(=O)CN(C)C(=O)Cn2nnc(-c3ccccc3C)n2)cc1	·	4	-1	·	·	·	·
COc1ccc(CC(=O)NCCN2CCOCC2)cc1	105	32	-10	2	102	3	101

Screening results deposited in PubChem by NMMLSC.
